Potency and affinity values are given separately. A number with no mark means an inactive call. The rule behind the calls is not given here.
Assay: viability loss in HEK293 cells – cell-based, plate reader, cherry-picked samples, cytotoxicity control, dose response (AID 743446)
Conditions: hits give low values; at 26 µM unless noted

Row | Compound | max activity
1 | CN(C)c1ccc(C(=O)Nc2nc3c(s2)CCCC3)cc1 | -30%
2 | CCOc1ccc(C(=O)Nc2nnc(SCC(=O)NCC3CCCO3)s2)cc1 (stereo not drawn) | 27.5% [at 3 µM]
3 | Cn1c(=O)c2cc(NC(=O)NCc3ccccc3)ccc2n1C/C=C/c1ccccc1 | 34.9% [at 1.6 µM]
4 | C=CCn1c(SCC(=O)Nc2ncc(Cc3ccc(C)c(Cl)c3)s2)nnc1-c1ccncc1 | -6.05% [at 3 µM]
5 | N#C[C@H]1[C@@H](c2ccc(C3=CCCCC3)cc2)[C@H](CO)N1C(=O)c1ccccn1 | 74.4% [at 12 µM]
6 | CCS(=O)(=O)N1Cc2ccccc2CC1C(=O)Nc1nc2ccccc2s1 (stereo not drawn) | 11.4% [at 0.38 µM]
7 | C[C@H](CO)N1C[C@H](C)[C@H](CN(C)C(=O)Nc2ccc(F)cc2)OCCCC[C@H](C)Oc2ccc(NC(=O)C3CCCCC3)cc2C1=O | -10.8% [at 6 µM]
8 | COCCCNc1ccn2nc(-c3ccccc3)cc2n1 | 42.6% [at 12 µM]
9 | C[C@H]1CN([C@@H](C)CO)C(=O)c2cc(C#CCc3ccccc3)cnc2O[C@H]1CN(C)Cc1ccccc1 | 13.9% [at 3 µM]
10 | Cc1cccn2c(CNCC3(c4ccccc4)CCCC3)c(C(=O)N3CCOCC3)nc12 | 13.8% [at 3 µM]
11 | C[C@H](CO)N1C[C@H](C)[C@H](CN(C)C(=O)Nc2cccc3ccccc23)OCCCC[C@H](C)Oc2ccc(NC(=O)CCC(F)(F)F)cc2C1=O | 78.9%
12 | CCN(C(=O)COC(=O)C12CC3CC(CC(O)(C3)C1)C2)c1c(N)n(Cc2ccccc2)c(=O)[nH]c1=O | 34% [at 0.1 µM]
13 | Cc1cnc(NC(=O)c2ccc(OCC3CCCO3)cc2)s1 (stereo not drawn) | 9% [at 6 µM]
14 | Cn1nnnc1SCC(=O)N1CCN(C(=O)c2ccco2)CC1 | -12.8% [at 0.05 µM]
15 | CC(C)C(=O)N1CCN(c2ccc(NC(=O)COc3ccccc3[N+](=O)[O-])cc2)CC1 | -46.9%
16 | Cc1ccccc1C(=O)Nc1nnc(-c2ccco2)s1 | -13.7% [at 12 µM]
17 | C[C@H](CO)N1C[C@H](C)[C@H](CN(C)C(=O)Nc2ccccc2)OCCCC[C@H](C)Oc2ccc(NC(=O)Nc3ccccc3)cc2C1=O | 21.5%

Row | Compound | max activity
18 | Cc1cnc(NC(=O)c2sc3ccccc3c2Cl)s1 | 35.5% [at 6 µM]
19 | N#C[C@@H]1[C@H](c2ccc(C#Cc3ccccc3F)cc2)[C@@H](CO)N1C(=O)C1CCC1 | 28.6% [at 6 µM]
20 | CCn1cc(S(=O)(=O)Nc2cccnc2)cn1 | 9.79% [at 0.38 µM]
21 | C[C@H](CO)N1C[C@H](C)[C@H](CN(C)Cc2ccncc2)Oc2ncc(C#CCC3CCCCC3)cc2C1=O | 18.1% [at 3 µM]
22 | C[C@@H]1CN([C@@H](C)CO)C(=O)c2cc(NS(=O)(=O)c3ccc(F)cc3)ccc2O[C@H]1CN(C)Cc1ccc(-c2ccccc2)cc1 | -27.1%
23 | Cc1cnc(NC(=O)COc2ccccc2Cl)s1 | 11.6%
24 | COc1ccc(-c2cc(C(=O)N3CCOCC3)no2)cc1 | -14.8%
25 | C[C@H](CO)N1C[C@H](C)[C@H](CN(C)C(=O)Nc2cccc3ccccc23)OCCCC[C@H](C)Oc2ccc(NC(=O)NC3CCCCC3)cc2C1=O | 68.9%
26 | Cc1ccc(CNS(=O)(=O)c2ccc3c(c2)CCN3C(=O)CCCC(=O)O)cc1 | 14.5% [at 6 µM]
27 | Nc1c(C(=O)Nc2cccc(C(=O)O)c2)sc2nc3c(cc12)CCCC3 | -12.6% [at 0.1 µM]
28 | COc1ccc2sc(NC(=O)c3ccco3)nc2c1 | 18.6% [at 0.05 µM]
29 | COC(=O)c1ccc2nc(-c3cccc(N)c3)cn2c1 | 9.42% [at 0.195 µM]
30 | O=C(Cc1ccccc1Cl)Nc1cccnc1 | 17.2% [at 0.1 µM]
31 | Cc1ccc(-n2nnc(-c3nccn3C)n2)cc1 | -39%
32 | C[C@H](CO)N1C[C@H](C)[C@H](CN(C)C(=O)Nc2ccc3c(c2)OCO3)OCCCC[C@H](C)Oc2ccc(NC(=O)NC3CCCCC3)cc2C1=O | -16.6%
33 | Oc1ccc(-c2csc(-c3cccnc3)n2)c(O)c1 | -34.3%
